Screens (PubChem)
HepG2 tox = HepG2 cytotoxicity, counter-screen for TGF-b inhibitors. HepG2 CAGA-GFP viability, ATP luminescence, 18 h. Potency, µM (top dose mostly 46.1 µM), without a hit: top-dose activity change, negative = cytotoxicity, most hits filed as cytotoxic. actives 0.76% (n = 410,000). AID 588856
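HepG2 CAGA-GFP cells (1000/well, DMEM with 1% FBS) received compound, then TGF-beta at 500 pg/mL final, and were incubated 18 hours at 37 degrees C. Viability was read by CellTiter-Glo luminescence. Media-only wells were set as complete cell-killing and DMSO as no toxicity.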
TGFb SMAD3 inh = TGF-b pathway inhibition; actives 1.2% (n = 410,000); AID 588855; Potency, µM (highest dose often 46.1 µM), without a hit: at the highest dose activity, negative = inhibition, usual class: inhibitors; HepG2 CAGA-GFP TGF-b/SMAD3 reporter, GFP fluorescence, 18 h; TGF-beta stimulated, 500 pg/mL final; further: on the % scale 0 is the no-effect control and ±100 the full control effect; nearly all actives have a fitted effect of over 65% in size
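HEPG2 CAGA-GFP cells (1000/well, DMEM with 1% FBS) were pre-incubated 2 h at 37 degrees C, given compound by pin tool, then stimulated with TGF-beta at 500 pg/mL final for 18 h before per-cell GFP fluorescence imaging.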
S2 tox = viability counter-screen for ATXN expression inhibitors; actives 0.49% (n = 400,000); S2 cells (HEK-293 line with an ATXN2-luciferase reporter) viability, CellTiter-Fluor protease fluorescence, 24 h; Potency, µM (top dose mostly 56.7 µM), most hits filed as cytotoxic; further: nearly all actives have a fitted effect of over 40% in size
HT1080-NT tox = kills 2HG-producing HT-1080-NT fibrosarcoma cells. HT-1080-NT fibrosarcoma viability, CellTiter-Glo ATP luminescence, 48 h. Potency, µM (top dose mostly 46.1 µM), for inactives: at the top dose activity, negative = less viability, actives largely listed as cytotoxic. actives 1.6% (n = 360,000);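 further: NT is the 2HG producing partner of a matched IDH1 knockdown line; 0% = DMSO-treated cells and -100% = media-only wells without cells; nearly all actives have a fitted effect of over 55% in size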
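Compounds were tested in concentration-response format on HT-1080-NT cells for 48 hours at 37 degrees C. Cell viability came from CellTiter-Glo luminescence; curves were classified by r2, response magnitude and activity.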
HT1080 IDH1KD tx = kills HT-1080 cells with IDH1 knockdown; Potency, µM (series often up to 46.1 µM), inactives show at the top dose activity, negative = toxicity, hits mostly cytotoxic; AID 686971; actives 2% (n = 360,000); HT-1080 IDH1 knockdown viability, ATP luminescence, 48 h;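 further: 0% = DMSO wells and -100% = cell-free medium wells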
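After a 2 h attachment period, IDH1KD HT-1080 cells took pin-transferred compound for 48 h at 37 °C; ATP-based luminescence after 10 min room-temperature reagent incubation reported viability.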
ATXN2 expr inh = inhibitors of ATXN2 expression. actives 0.72% (n = 360,000). Potency, µM (series often up to 57 µM), without a hit: at the top dose activity change, negative = inhibition, most hits filed as inhibitors. HEK-293 ATXN2-luciferase reporter, luminescence, 24 h; further: on the % scale 0 is the no-effect control and ±100 the full control effect; nearly all actives have a fitted effect of over 55% in size
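ATXN2-luciferase reporter cells (luciferase flanked by upstream and downstream ATXN2 gene portions) were treated 24 h at 37 °C with compounds at up to 57 uM. SteadyGlo luminescence gave expression; GF-AFC fluorescence gave viability.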
Numbers without * were called inactive; i = inactive; ? = inconclusive; nt = not tested or not shown. Rows were chosen to be rich in hits. Some 3.8% of all compounds tested hit in one or more screens of this group. The call rests on the fitted dose curve; in most records, active means well fitted curve in the direction sought with a large enough effect; inconclusive means small, poorly fitted or top-dose-only effect, or another doubt; inactive means no such curve, though single readings can be large; an effect the other way counts as inactive or inconclusive. Potency means the concentration at half of the fitted maximal effect.

SMILES | HepG2 tox | TGFb SMAD3 inh | S2 tox | HT1080-NT tox | HT1080 IDH1KD tx | ATXN2 expr inh
Fc1ccc(-c2n[nH]c(=S)n2Cc2ccccc2)cc1 | -10% | 0% | i | 12% | 8% | -14%
O=[N+]([O-])c1cccc(NNS(=O)(=O)c2ccccc2F)c1 | -2% | 4% | i | ? | 5.8µM* | -26%
Cc1cc(Nc2cccc(Cl)c2)nc(NCc2ccccc2)n1 | -94% | 18µM* | ? | ? | ? | -24%
COc1cccc(NS(=O)(=O)c2ccc3[nH]cc(C(=O)NC(C)c4ccccc4)c(=O)c3c2)c1 (stereo not drawn) | -77% | ? | nt | nt | nt | nt
COc1ccc(-c2csc3ncnc(N4CCN(C(=O)c5ccco5)CC4)c23)cc1 | -3% | ? | ? | -20% | -21% | ?
CCNc1ccc(/C=C2\C=Cc3ccccc32)cc1 | -18% | 5% | nt | nt | nt | nt
COc1ccccc1NC(=O)/C(C#N)=C/C=C/c1ccco1 | -4% | 2% | i | 1.8µM* | 1.4µM* | -14%
O=C(Nc1cccnc1)c1ccc(Oc2ccccc2)cc1 | -43% | 0% | i | ? | 26µM* | 72%
Cc1ccc(N2C(=O)CC(N3CCN(c4ccc(F)cc4)CC3)C2=O)c(C)c1 (stereo not drawn) | -4% | -8% | i | 1% | 2% | 2%
Cc1ccc(C)c(N(CC(=O)NC2CCCC2)C(=O)c2oc(C(C)(C)C)cc2C)c1 | 22µM* | ? | ? | ? | ? | ?
Cc1ccc(NC(=O)Cn2c(O)c(N=NC(=O)c3cc4ccccc4cc3O)c3ccccc32)cc1 | -42% | 0% | nt | 21µM* | ? | ?
CCOc1ccc2[nH]c(=O)c(CN(Cc3ccc(F)cc3)C(=O)c3ccco3)cc2c1 | 0% | ? | ? | ? | 23µM* | -25%
Cc1ccc(C)c(CN2C(=O)c3ccccc3S(=O)(=O)c3ccc(C(=O)N4CCCCC4)cc32)c1 | -4% | nt | nt | nt | nt | nt
O=C(CN1C(=O)COc2ccc(S(=O)(=O)N3CCCCCC3)cc21)N1CCN(c2ccc(Cl)cc2)CC1 | -23% | 10% | ? | nt | nt | -25%
O=[N+]([O-])CC(c1ccccc1)c1c[nH]c2ccccc12 (stereo not drawn) | -35% | ? | ? | ? | 15µM* | nt
O=C(NN=C(c1ccccc1)c1ccccn1)c1ccccc1 | -19% | ? | ? | -20% | ? | 4µM*
Cn1c(=O)c2c(nc3n(-c4ccc(O)cc4)c(-c4ccc(Br)cc4)cn23)n(C)c1=O | -1% | 10% | i | nt | nt | 9%
Cc1cnc(C)c(-c2cccc3c2OC(CNC(=O)CN2C(=O)c4ccccc4C2=O)C3)n1 (stereo not drawn) | nt | nt | i | nt | nt | nt
O=C(CN1Cc2ccccc2OC(c2ccsc2)C1)N1CCN(Cc2ccc3c(c2)OCO3)CC1 (stereo not drawn) | nt | nt | i | nt | nt | nt
CCOC(=O)c1sc(NNC(=O)c2ccc(C)cc2)nc1C | -54% | 0% | i | -10% | -23% | 1%
Cc1cccc(-n2ccnc2SCC(=O)Nc2cccc3ccccc23)c1 | -22% | 3% | i | nt | nt | ?
O=C(/C=C\c1ccccc1OC(=O)c1ccccc1F)c1cc2ccccc2o1 | -44% | 14µM* | i | 16µM* | ? | 55%
COC(=O)[C@@]12C[C@@H](CC(=O)NCc3cccc(C(F)(F)F)c3)C(=O)N(Cc3ccc4c(c3)OCO4)C1=CCC(C)(C)C2 | nt | nt | nt | 13µM* | 21µM* | nt
O=C(CNS(=O)(=O)c1ccc([N+](=O)[O-])cc1)N/N=C/c1ccc(O)cc1O | -32% | -1% | i | ? | ? | 24µM*
C/C(=C1\CCOC(=O)S1)N(C=O)Cc1cnc(C)nc1N | nt | nt | i | nt | nt | 5%
CCn1c(/C=C/Nc2ccccc2)[n+](CC)c2cc(Cl)c(Cl)cc21 | -93% | ? | 32µM* | -17% | ? | ?
CC(=O)n1c(Cl)c(NC(=O)CCl)c2ccccc21 | -45% | ? | ? | 5.6µM* | 7.1µM* | ?
